IDE exosite FP: displaces the probe from the exo-site of human IDE | z-score at 20 µM | 17,000 tested, 6.3% active | P14735 | purified IDE, FL-6b probe fluorescence polarization; active compounds read low;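 active = z-score of -3 or lower, meaning strong loss of probe binding signal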;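 also: His-tagged human IDE residues 42-1019 made in E. coli with 30 nM FL-6b probe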
Target sequence (P14735 42-1019 limits assumed): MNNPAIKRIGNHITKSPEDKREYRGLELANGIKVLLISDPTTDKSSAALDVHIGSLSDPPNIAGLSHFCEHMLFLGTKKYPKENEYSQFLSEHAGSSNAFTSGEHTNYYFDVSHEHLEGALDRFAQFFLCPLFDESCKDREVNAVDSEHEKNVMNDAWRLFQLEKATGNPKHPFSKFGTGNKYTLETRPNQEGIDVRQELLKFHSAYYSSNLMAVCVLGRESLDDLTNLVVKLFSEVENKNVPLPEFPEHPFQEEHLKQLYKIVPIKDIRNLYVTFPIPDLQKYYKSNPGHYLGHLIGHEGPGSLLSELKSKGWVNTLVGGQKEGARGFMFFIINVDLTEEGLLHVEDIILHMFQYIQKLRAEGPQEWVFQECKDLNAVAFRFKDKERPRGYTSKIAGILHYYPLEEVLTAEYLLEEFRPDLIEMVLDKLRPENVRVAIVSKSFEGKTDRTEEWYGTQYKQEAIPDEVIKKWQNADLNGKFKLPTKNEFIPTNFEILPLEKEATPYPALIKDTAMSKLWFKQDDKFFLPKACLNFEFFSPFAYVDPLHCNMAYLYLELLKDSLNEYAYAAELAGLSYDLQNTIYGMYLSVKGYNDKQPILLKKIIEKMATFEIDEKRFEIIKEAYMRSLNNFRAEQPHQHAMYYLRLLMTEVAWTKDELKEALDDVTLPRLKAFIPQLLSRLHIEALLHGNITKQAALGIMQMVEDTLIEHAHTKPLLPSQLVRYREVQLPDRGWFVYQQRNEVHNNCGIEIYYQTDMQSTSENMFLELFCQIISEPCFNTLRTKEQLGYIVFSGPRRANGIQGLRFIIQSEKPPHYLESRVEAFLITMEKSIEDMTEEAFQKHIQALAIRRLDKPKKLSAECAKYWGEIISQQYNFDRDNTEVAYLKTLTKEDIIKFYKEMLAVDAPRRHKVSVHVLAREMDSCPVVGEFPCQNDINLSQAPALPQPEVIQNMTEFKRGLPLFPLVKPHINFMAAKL
Numbers stand for hits; i = inactive. Only a selection was taken, and hits are over-represented in it overall.

SMILES | IDE exosite FP
CC(C)CC#Cc1ccc([C@@H]2[C@@H](CO)N3C(=O)CN(S(=O)(=O)c4cccc(F)c4)C[C@H]23)cc1 | i
CCCN(C[C@H]1[C@H](c2ccccc2)[C@@H](CO)N1C(C)=O)C(=O)NC(C)C | i
Cc1ccc(-c2ccccc2[C@@H]2[C@H](C#N)N(C(=O)c3cccc(F)c3)[C@H]2CO)cc1 | i
O=C(C1CCOCC1)N1CC(=O)N2[C@H](CO)[C@@H](c3ccc(C#CCc4ccccc4)cc3)[C@@H]2C1 | i
CS(=O)(=O)N1CCCCN2[C@H](C1)[C@H](c1ccc(Br)cc1)[C@@H]2CO | i
CCS(=O)(=O)N1CCC2(CC1)CN(C(=O)c1cccc(F)c1)[C@H](CO)c1c2c2ccc(OC)cc2n1C | i
COc1ccc(C#Cc2ccc([C@H]3[C@H](CO)N4CCCCN(C)C[C@@H]34)cc2)cc1 | i
Cc1ccc(S(=O)(=O)N2[C@@H]3CNC[C@H]2C3c2ccc(-c3cccc(F)c3)cc2)cc1 (some centres not stated) | i
C/C=C/c1ccc([C@@H]2[C@@H](CO)N3CCCCN(S(=O)(=O)c4cccs4)C[C@@H]23)cc1 | i
O=C1CN(Cc2ccc(F)cc2)C[C@@H]2[C@@H](c3ccc(-c4cccnc4)cc3)[C@@H](CO)N12 | i
CCCNC(=O)N1[C@H](C#N)[C@H](c2ccccc2-c2ccc(F)cc2)[C@@H]1CO | i
O=C(C1CCCCC1)N1CC(=O)N2[C@@H](CO)[C@@H](c3ccc(C#Cc4cccc(F)c4)cc3)[C@@H]2C1 | -4.53
CCCNC(=O)N1CC2(CCN(S(=O)(=O)CC)CC2)c2c([nH]c3cc(OC)ccc23)[C@@H]1CO | i
CCC(=O)N1Cc2cc(C(=O)NCCOC)nc(-c3cccc(-c4ccc(C#N)cc4)c3)c2[C@@H]1CCO | i
C[C@@H]1CN([C@H](C)CO)C(=O)c2cc(N(C)C)ccc2O[C@@H](C)CCCCO[C@H]1CN(C)S(=O)(=O)c1ccc(F)cc1 | i
O=C(Nc1cccc(F)c1)N1CC(=O)N2[C@H](CO)[C@@H](c3ccc(Br)cc3)[C@H]2C1 | i
CO[C@@H]1CN(C)C(=O)c2ccc(NC(=O)c3nc4ccccc4s3)cc2OC[C@H](C)N(Cc2cccnc2)C[C@@H]1C | i
COc1ccccc1-c1ccc([C@H]2[C@@H](CO)N(C(=O)NC3CCCCC3)[C@H]2C#N)cc1 | -6.89
CNC[C@@H]1OCCCC[C@H](C)Oc2ccc(NS(=O)(=O)c3ccc(F)cc3)cc2C(=O)N([C@H](C)CO)C[C@@H]1C | i
CCCC(=O)N1C[C@@H]2[C@H](c3ccccc31)[C@H](CO)N2C(=O)Nc1ccc(F)cc1 | i
OC[C@@H]1[C@H](c2ccc(-c3ccccc3)cc2)[C@@H]2CN(Cc3ccccn3)CCCCN12 | -3
Cc1ccc(S(=O)(=O)N2[C@@H]3CNC[C@H]2C3c2ccc(-c3cccc(C)c3)cc2)cc1 (some centres not stated) | i
COc1cccc(-c2ccc([C@@H]3[C@@H](CO)N4C(=O)CN(C(=O)c5ccncc5)C[C@H]34)cc2)c1 | i
Cc1ccccc1-c1ccc([C@@H]2[C@@H](CO)N3CCCCN(S(C)(=O)=O)C[C@@H]23)cc1 | -17.9
O=C(c1ccc(F)cc1)N1CC(=O)N2[C@@H](CO)[C@@H](c3ccc(C4=CCCC4)cc3)[C@@H]2C1 | i
SMILES | IDE exosite FP
N#C[C@@H]1[C@@H](c2ccccc2C2=CCCC2)[C@@H](CO)N1C(=O)NC1CCCCC1 | i
COc1cccc(CN2C[C@@H]3N[C@H](C2)C3c2ccc(-c3cccc(C#N)c3)cc2)c1 (some centres not stated) | i
O=C(c1ccccc1F)N1CC(=O)N2[C@H](C1)[C@@H](c1ccc(-c3cccnc3)cc1)[C@@H]2CO | -3.1
N#C[C@@H]1[C@@H](c2ccc(-c3ccncc3)cc2)[C@@H](CO)N1C(=O)CN1CCOCC1 | i
Cc1ccccc1S(=O)(=O)N1CCCCN2[C@H](C1)[C@H](c1ccc(-c3cccnc3)cc1)[C@@H]2CO | i
COc1ccccc1-c1ccccc1[C@H]1[C@@H](CO)N(C(=O)C2CCC2)[C@H]1C#N | i
COc1cccc(CN2C[C@@H]3N[C@H](C2)C3c2ccc(-c3ccncc3)cc2)c1 (some centres not stated) | i
CS(=O)(=O)N1[C@H](C#N)[C@H](c2ccccc2)[C@H]1CO | i
O=C(CN1CCOCC1)N1CCCCN2[C@H](CO)[C@H](c3ccc(C#Cc4ccccc4)cc3)[C@H]2C1 | -8.7
COc1ccccc1CN1C[C@@H]2N[C@H](C1)C2c1ccc(-c2ccncc2)cc1 (some centres not stated) | i
COCC(=O)N1CC(=O)N2[C@H](CO)[C@H](c3ccc(C#CC4CCCCC4)cc3)[C@@H]2C1 | i
O=C(NC[C@H]1N[C@H](CO)[C@@H]1c1ccc(-c2cncnc2)cc1)c1ccccc1F | i
COc1ccccc1-c1ccc(C2[C@@H]3CN(Cc4nccs4)C[C@H]2N3)cc1 (some centres not stated) | i
CCCNC(=O)N1CCC2(CC1)CN(C(=O)COC)[C@H](CO)c1[nH]c3cc(OC)ccc3c12 | i
O=C(Cc1ccccc1)N1CC(=O)N2[C@H](CO)[C@@H](c3ccc(C#Cc4ccccc4)cc3)[C@@H]2C1 | i

Source: PubChem BioAssay (Broad Institute)
